# HT1080 IDH1KD tx – kills HT-1080 cells with IDH1 knockdown; HT-1080 IDH1 knockdown viability, ATP luminescence, 48 h; AID 686971; 360,000 compounds, 2% hits; Potency, µM (highest dose often 46.1 µM), for the others: top-dose activity, negative = toxicity, hits mostly cytotoxic;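 note: 0% = DMSO wells and -100% = cell-free medium wells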
#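 % activity derives from luminescence (CellTiter-Glo), normalised to DMSO and no-cell wells. HT-1080-IDH1KD cells, 750/well, had 48 h compound exposure at 37 °C.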
# TDP1 cell noCPT – qHTS for Inhibitors of human tyrosyl-DNA phosphodiesterase 1 (TDP1): qHTS in cells in absence of CPT | DT40 Tdp1-/- hTDP1 cells, no CPT, ATP luminescence, 48 h | Potency, µM (doses to about 46.2 µM), inactives show top-dose activity change, negative = growth inhibition, usual class: inhibitors | 420,000 compounds, 15% hits; note: nearly all actives have a fitted effect of over 55% in size
#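 Chicken DT40 Tdp1-/- cells complemented with human TDP1, screened without camptothecin (DMSO vehicle only), 400 cells/well. Compounds pin-transferred, cells incubated at 37 °C for at least 48 hr. Growth read as ATP-dependent luminescence (CellTiter-Glo, 30 min at RT).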
# KB-3-1 tox – KB-3-1 parental cell cytotoxicity; AID 1347075; Potency, µM (doses to about 46.1 µM), hits mostly cytotoxic; 400,000 compounds, 1.4% hits; KB-3-1 viability, CellTiter-Glo ATP luminescence, 72 h; note: nearly all actives have a fitted effect of over 60% in size
#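 72 h, 37 °C compound treatment of KB-3-1 parental cells; CellTiter-Glo added, 10 min, luminescence read. Data corrected against DMSO-only plates and normalized before curve fitting.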
# HT1080NT lethal – kills 2HG-producing HT-1080-NT fibrosarcoma cells. HT-1080-NT fibrosarcoma viability, CellTiter-Glo ATP luminescence, 48 h. Potency, µM (doses to about 46.1 µM), inactives show at the highest dose activity, negative = less viability, usual class: cytotoxic. 360,000 compounds, 1.6% hits. AID 686970;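 note: NT is the 2HG producing partner of a matched IDH1 knockdown line; 0% = DMSO-treated cells and -100% = media-only wells without cells; nearly all actives have a fitted effect of over 55% in size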
#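 Compounds were tested in concentration-response format on HT-1080-NT cells for 48 hours at 37 degrees C. Cell viability came from CellTiter-Glo luminescence; curves were classified by r2, response magnitude and activity.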
# KB-V1 MDR tox – KB-V1 MDR subline cytotoxicity; 400,000 compounds, 3.4% hits; KB-V1 MDR cells viability, CellTiter-Glo, 72 h; Potency, µM (series often up to 46.1 µM), hits mostly cytotoxic; note: nearly all actives have a fitted effect of over 60% in size
#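 Following 72 h at 37 degrees C with compound, KB-V1 cell viability was read by CellTiter-Glo luminescence, medium being phenol-red-free DMEM plus 10% FBS; concentration-response parameters came from normalized, curve-fitted qHTS data.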
# DT40 TDP1 CPT – DT40-hTDP1 cell growth loss with CPT. chicken DT40 Tdp1-/-;hTDP1 cells + 20 nM CPT, ATP luminescence, 48 h. Potency, µM (highest dose often 46.2 µM), without a hit: top-dose activity change, negative = growth inhibition, usual class: inhibitors. 420,000 compounds, 12% hits. AID 686979; note: nearly all actives have a fitted effect of over 55% in size
#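 Chicken DT40 Tdp1-/- cells stably complemented with human TDP1 were seeded at 400 cells/well in medium containing 20 nM camptothecin, exposed to pin-transferred compounds, and grown at 37 °C for at least 48 hr. Viability was read as ATP luminescence.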
# * marks the source's active call; other numbers are inactive results; i = inactive; u = inconclusive; x = no result given; ! = a repeat was not active; [ ] = dose if it differs, or a comment. Only some compounds are listed: those with a hit (about 19% of all), similar ones and a draw of the others. Calls come from the whole dose curve; as a rule, active = well fitted curve in the direction sought with a large enough effect; inconclusive = small, poorly fitted or top-dose-only effect, or another doubt; inactive = no such curve, though single readings can be large; an effect the other way counts as inactive or inconclusive. Unless noted, % is set by controls: 0 for no effect and ±100 for the full control effect; potency is the fitted concentration of half-maximal effect.
SMILES,HT1080 IDH1KD tx,TDP1 cell noCPT,KB-3-1 tox,HT1080NT lethal,KB-V1 MDR tox,DT40 TDP1 CPT
CC(C)c1ccc(NC(=O)CSc2nc(=O)n(Cc3cccnc3)c3c2CCC3)cc1,x,26µM*,i,x,i,u
CC(C)NC(=O)Nc1ccc2c(c1)N(C)C(=O)c1ccccc1S2,x,-29%,i,x,i,u
Cc1ccn2c(=O)nc(SCC(=O)NC3CCCCC3)nc2c1,5%,3%,i,2%,u,5%
CCCn1c(N)c(C(=O)CSc2nnc(Cc3ccccc3)o2)c(=O)n(C)c1=O,u,23µM*,i,-17%,10µM*,u
Cc1cc2nc(C)n(CCCNC(=O)Nc3ccc(C#N)cc3)c2cc1C,u,u,i,u,i,u
O=C(c1cccc(Br)c1)c1cn(-c2ccccc2)nc1C(=O)c1ccccc1,4%,16µM*,i,8%,12µM*,18µM*
O=C(Nc1ccc(F)cc1)C(c1cccc(F)c1)N1CCN(C(=O)c2ccco2)CC1 (stereo unspecified),9%,-29%,i,-3%,u,-25%
COc1cc(/C=C/CNC[C@H]2O[C@@H](n3ccc(=O)[nH]c3=O)[C@H](O)[C@@H]2O)ccc1O,4%,-1%,i,9%,i,4%
CCOC(=O)N1CCC(NC(=O)C2CCCN(Cc3nc(-c4ccc(CC)cc4)oc3C)C2)CC1 (stereo unspecified),-7%,1.5µM*,i,-14%,i,2.9µM*
COc1ccc(S(=O)(=O)Oc2ccc(C(=S)N3CCOCC3)cc2OC)cc1,-7%,u,i,-12%,i,u
Cc1cnc(C)c(-c2cccc3c2OC(CNC(=O)/C=C/c2ccncc2)C3)n1 (stereo unspecified),x,u,x,x,x,-6%[9.04 µM]
CSCCC(c1nc2ccccc2[nH]1)n1c(=O)c(-c2ccco2)nc2ccccc21 (stereo unspecified),-3%,23µM*,i,-8%,u,12µM*
O=C(O)CSc1nc2ccccc2[nH]1,2%,u,i,1%,i,u
COc1cc(C(=O)N2CCC2(C)C(=O)O)cc(OC)c1OC (stereo unspecified),12%,-12%,i,11%,i,-5%
CCOC(=O)c1c(CN2CCCCC2)oc2ccc(OC)cc12,-15%,23µM*!,i,-5%,9.2µM*!,u
CCn1c2ccccc2c2cc(NC(=O)c3cccc(OC)c3OC)ccc21,-23%,4.1µM*,i,-18%,u,8.2µM*
Cc1c(OCC(=O)C(C)(C)C)ccc2c3c(c(=O)oc12)CCCC3,12%,16µM*,i,9%,i,u
CCOc1nc(NC(=O)NS(=O)(=O)Oc2cccc(Cl)c2)nc(-c2ccccc2)n1,20%,-1%,0.0016µM*!,1%,i,-5%
CCN(CC)C(=O)c1sc2c(c1C)c(=O)n(Cc1ccccc1)c(=O)n2Cc1ccc(Cl)cc1,x,4.6µM*,u,x,u,u
CCOc1ccccc1N1CCN(C(=O)c2ccc3c(c2)OCO3)CC1,-9%,u,u,-13%,u,u
CC(=O)CSc1ccc(-c2nc3cc(C)c(C)cc3[nH]2)cn1,-30%,u,i,-17%,u,u
CN(C)C(=O)c1cccc(-c2cnc3c(NC=O)cc(-c4cccc(C(F)(F)F)c4)cn23)c1,18µM*,8.2µM*,i,23µM*,u,8.2µM*
Cc1ccc(/C=N/Nc2ccnc3cc(Cl)ccc23)c(C)c1,u,12µM*,u,u,i,6.5µM*
CCc1nc2ccc(C(=O)N3CCN(c4cccc(C(F)(F)F)c4)CC3)cc2nc1CC,-27%,u,u,-12%,i,u
O=C(c1cccn1-c1nnc(N2CCCCC2)s1)N1CCN(c2ccc(Cl)cc2)CC1,x,26µM*,i,x,i,u
SMILES,HT1080 IDH1KD tx,TDP1 cell noCPT,KB-3-1 tox,HT1080NT lethal,KB-V1 MDR tox,DT40 TDP1 CPT
COc1ccc(-n2nc(C(=O)NCC(=O)NCC3COc4ccccc4O3)c3ccccc3c2=O)cc1OC (stereo unspecified),-1%,u,i,0%,i,u
Cc1cccc([C@@H]2[C@@H]3C(=O)N(Cc4ccccc4)C(=O)[C@@H]3[C@]3(Cc4ccccc4)C(=O)N(c4ccccc4)C(=O)N23)c1,-2%,-9%,i,0%,i,-12%
COc1ccc2c(c1)CCc1c(C(=O)N3CCCCCC3)noc1-2,-1%,-27%,i,-2%,15µM*,-8%
CCOc1ccc(-c2cc3nc(C4CCN(C(=O)OC(C)(C)C)CC4)c(C(=O)Nc4c(C)cccc4C)cn3n2)cc1,x,13µM*,i,x,i,15µM*
CNC(=S)N=Nc1c(O)[nH]c2ccc(C(C)C)cc12,-1%,18µM*,u,1%,21µM*,u
COC(=O)c1cc(NC(=O)c2nn(C)c3c2CSc2ccccc2-3)cc(C(=O)OC)c1,x,5%,x,x,x,6%
C[C@@H]1C=C(C(=O)N2CCOCC2)O[C@H](OCc2ccc(CO)cc2)C1,9%,-3%,i,13%,i,-3%
Cc1c(C(=O)NCc2ccc3c(c2)OCCO3)sc(=O)n1Cc1ccc2c(c1)OCO2,2%,u,i,-16%,u,u
BrC(=C\c1ccccc1)/C=N/N1CCN(c2ccccc2)CC1,u,7.3µM*,i,u,i,1.2µM*
CCc1ccc(S(=O)(=O)c2nnn3c2nc(NCc2cccc(OC)c2)c2cc(Cl)ccc23)cc1,x,u,i,x,i,u
CC1(c2ccc3ccccc3c2)NC(=O)N(CC(=O)N2CCN(S(=O)(=O)c3ccccc3F)CC2)C1=O (stereo unspecified),u,23µM*,x,-28%,x,u
N#C/C(=C(/O)c1cccc(F)c1)c1nc2ccccc2s1,-2%,12µM*,5.8µM*,-2%,2.9µM*,21µM*
CCOc1ccc(/C=C/C(O)=C2/C(=O)NC3(C)CC2c2ccccc2O3)cc1OC (stereo unspecified),u,3.7µM*,u,-24%,u,5.2µM*
CCc1ccc(CNC(=O)c2cc3n(n2)CCCN(Cc2ccccc2)C3=O)cc1,x,u,i,x,u,16µM*
O=C(CCl)NC(Cc1ccccc1)C(=O)OCC(=O)c1ccc(-c2ccccc2)cc1 (stereo unspecified),u,u,i,-25%,i,u

# High-throughput results as filed in PubChem.
